# Experimental data reported in the supplement of paper PMC9844399.
# Where a name gives a salt, the structure may show the parent alone. A number with no mark means an inactive call.
# Test system: HeLa
# Test: MALAT1 nuclear FISH intensity, robust Z-score vs DMSO; higher = more nuclear MALAT1 lncRNA, active = -3 or less
# Settings: 10 µM; 6 h
# 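Further: High-content confocal imaging of branched-DNA amplified FISH in 384-well plates, Hoechst-defined nuclei, score is well value minus plate DMSO median over DMSO robust SD, four wells per compound.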
row,Compound,MALAT1 nuclear FISH intensity
1,OC[C@H]1O[C@@H](n2cnc3c2N=CNC[C@H]3O)C[C@@H]1O [Pentostatin],-0.805
2,CN(C)CCOC(=O)C(c1ccccc1)C1(O)CCCC1 (stereo not given) [Cyclopentolate],-1.07
3,CN(C)CCOC(c1ccccc1)c1ccccc1,-0.464
4,C[C@H](CCC(=O)O)[C@H]1CC[C@H]2[C@@H]3[C@H](O)C[C@@H]4C[C@H](O)CC[C@]4(C)[C@H]3C[C@H](O)[C@]12C [Cholic acid],-1.04
5,CC(Oc1ccc(O)cc1)(P(=O)(O)O)P(=O)(O)O,-1.23
6,CN(C)CCC(c1ccc(Cl)cc1)c1ccccn1 (stereo not given) [Chlorpheniramine Maleate],-0.0115
7,CCNC(=O)CCC/C=C\C[C@@H]1[C@@H](/C=C/[C@@H](O)CCc2ccccc2)[C@H](O)C[C@@H]1O [Bimatoprost],0.451
8,CC(/C=C/C(=O)NO)=C\[C@@H](C)C(=O)c1ccc(N(C)C)cc1 [Trichostatin-A],0.794
9,"C=C1/C(=C\C=C2/CCC[C@]3(C)[C@@H]([C@H](C)CCCC(C)(C)O)CC[C@@H]23)C[C@@H](O)C[C@@H]1O [1?,25-Dihydroxyvitamin D3]",-0.354
10,COc1ccc(O)cc1 [Mequinol],-0.158
11,CC(C)[C@H](N)C(=O)OCC(CO)OCn1cnc2c(=O)nc(N)[nH]c21 (stereo not given in full),-0.522
12,CCCNC(=O)NS(=O)(=O)c1ccc(Cl)cc1 [Chlorpropamide],-0.224
13,CC/C(=C(\c1ccccc1)c1ccc(OCCN(C)C)cc1)c1ccccc1 [Tamoxifen citrate],1.26
14,CCN(CC)CCNC(=O)c1c(C)[nH]c(/C=C2\C(=O)Nc3ccc(F)cc32)c1C [Sunitinib malate],-1.09
15,CC1(C)S[C@@H]2[C@H](NC(=O)Cc3ccccc3)C(=O)N2[C@H]1C(=O)O [Penicillin G Potassium (Benzylpenicillin)],-0.0727
16,CN(CCOc1ccc(CC2SC(=O)NC2=O)cc1)c1ccccn1 (stereo not given) [Rosiglitazone],1.66
17,Cn1cc(-c2ccc3c(c2)CCN3C(=O)Cc2cccc(C(F)(F)F)c2)c2c(N)ncnc21,-0.916
18,C[C@H](CCC(=O)O)[C@H]1CC[C@H]2[C@@H]3[C@@H](O)C[C@@H]4C[C@H](O)CC[C@]4(C)[C@H]3CC[C@]12C [Ursodiol],-0.562
19,Cc1ccc(C(=O)c2cc(O)c(O)c([N+](=O)[O-])c2)cc1 [Tolcapone],-1.19
20,O=C(O)[C@H]1/C(=C/CO)O[C@@H]2CC(=O)N21 [Clavulanate Potassium],0.0212
21,N=C(N)c1ccc(OCCCCCOc2ccc(C(=N)N)cc2)cc1 [Pentamidine Isethionate],-0.144
22,Cn1ccnc1S [Methimazole],-0.992
23,O=C1Nc2ccc(Cl)cc2[C@@](C#CC2CC2)(C(F)(F)F)O1 [Efavirenz],0.436
24,N#CC(C#N)=C(N)/C(C#N)=C/c1ccc(O)cc1,-0.368
25,"CCCCCCCCC#CCC#CCC#CCCCC(=O)O [5,8,11-Eicosatriynoic acid]",-0.729
26,CC(=O)CC(c1ccc([N+](=O)[O-])cc1)c1c(O)c2ccccc2oc1=O (stereo not given) [Acenocoumarol],-2.08
27,CC[C@H]1OC(=O)[C@H](C)C(=O)[C@H](C)[C@@H](O[C@@H]2O[C@H](C)C[C@H](N(C)C)[C@H]2O)[C@](C)(OC)C[C@@H](C)C(=O)[C@H](C)[C@H]2N(CCCCn3cnc(-c4cccnc4)c3)C(=O)O[C@]12C [Telithromycin],-0.3
28,CO[C@H]1O[C@@H]2O[C@@]3(C)CC[C@H]4[C@H](C)CC[C@@H]([C@H]1C)[C@@]24OO3 [Artemether],-0.163
29,CC1(C)O[C@@H]2[C@@H](CO[C@@]3(COS(N)(=O)=O)OC(C)(C)O[C@@H]23)O1 [Topiramate],0.117
30,CC[C@@H]1/C=C(\C)C[C@H](C)C[C@H](OC)[C@H]2O[C@@](O)(C(=O)C(=O)N3CCCC[C@H]3C(=O)O[C@H](/C(C)=C/[C@@H]3CC[C@H](Cl)[C@H](OC)C3)[C@H](C)[C@@H](O)CC1=O)[C@H](C)C[C@@H]2OC [Pimecrolimus],1.33
